Sampled rows, rich in hits. Any-hit rate of the full collection: about 2.5%.
ULK1 primary: inhibitors of human ULK1 kinase. 30,000 compounds, 1.9% hits. inhibition, % at 5.96 µM. O75385. AlphaScreen Atg13 phosphorylation by ULK1, luminescence. AID 1259251; in the data active means inhibition above about 43%
ASK1 primary: human ASK1 kinase inhibition, primary screen | 22,000 compounds, 0.99% hits | inhibition, % at 7.44 µM | AlphaScreen MKK6 phosphorylation by ASK1, luminescence | Q99683; in the data active means inhibition above about 35%
Numbers stand for hits; n = inactive; x = no result shown; ! = not active in a repeat.

SMILES | ULK1 primary | ASK1 primary
O=C(NCCN1CCOCC1)c1cccc(-n2ncc3cc(Nc4ccccc4F)ccc32)c1 | n | n
OC(c1ccccc1)C(CN1CCCC1)c1ccccc1 (configuration not stated) | n | x
CC(C)n1cnc2c(Nc3ccc(N4CCOCC4)cc3)nc(Nc3ccccc3)nc21 | 55.7 | n
CCCNC(=O)c1cccc(Nc2ccccc2)n1 | n | n
c1cc(N2CCOCC2)ccc1Nc1nc(NCCN2CCOCC2)c2ncn(C3CCCCC3)c2n1 | n | n
O=C(Nc1ccc2[nH]ncc2c1)[C@@H]1CCCN1C(=O)[C@@H](O)c1ccccc1Cl | n | n
Nc1cccc(-c2nc(NC3CCN(Cc4ccccc4)CC3)c3ncn(C4CCCCC4)c3n2)c1 | n | n
Cc1cncc(NC(=O)c2cccc(-n3cc(OC(=O)Nc4ccccc4)cn3)c2)c1 | n | n
Cc1ccc(-c2cccc3cnc(Nc4cccc(C(=O)N5CCCC5)c4)nc23)cn1 | 51 | n
Cn1ncnc1-c1ccccc1Nc1nc(Nc2ccc(N3CCOCC3)cc2)ncc1Cl | 78 | n
COc1ccc(CCNc2nc(Nc3ccc(C(F)(F)F)cc3)nc3c2ncn3Cc2ccc(C(F)(F)F)cc2)cc1 | n | n
Cc1cnc(Nc2cccc(N(C)C)c2)nc1Nc1ccccc1 | n | n
FC(F)(F)c1ccc(Nc2nc(NCc3cccc(C(F)(F)F)c3)c3[nH]cnc3n2)cc1 | n | n
c1ccc(CN2CCC(Nc3nc(Nc4ccccc4)nc4c3ncn4-c3ccsc3)CC2)cc1 | n | n
CNC(=O)c1ccccc1Nc1cc(Nc2ccc(OC3CCN(C)CC3)cc2OC)ncc1C(F)(F)F | 95 | n
CC(C)NC(=O)c1cccc(NC(=O)Nc2ccc(-c3ncnc4[nH]ccc34)cc2)c1 | 47 | n
Nc1nc(NCc2ccc3c(c2)OCO3)cc(Nc2ccc(N3CCOCC3)cc2)n1 | n | n
COc1cc2nc(NC3CCN(Cc4ccccc4)CC3)nc(Nc3cc(OC)c(OC)c(OC)c3)c2cc1OC | n | n
Cc1[nH]ncc1-c1ccc(NC(=O)C2COc3ccc(F)cc3C2)c(N(C)CCN(C)C)c1 (configuration not stated) | n | n
CS(=O)(=O)c1ccc(-c2ccnc(Nc3ccc(C(N)C(F)(F)F)cc3)n2)cc1 (configuration not stated) | n | n
CCc1nnc(N/N=C/c2ccccc2Cl)n1N | 48 | x
CCN1CCN(c2c(Cl)cccc2NC(=O)c2ccc(Cl)cc2)CC1 | n | n
COc1ccc(CCNc2cc(C)nc(N3CCN(Cc4ccc5c(c4)OCO5)CC3)n2)cc1 | n | n
COc1cc(Nc2cc(Nc3ccccc3C(N)=O)ccn2)ccc1N1CCOCC1 | n | n
O=C(NCCN1CCOCC1)c1cnc(N2CCC(N3CCOCC3)CC2)s1 | n | n
SMILES | ULK1 primary | ASK1 primary
O=C(NCc1ccccc1)c1cnc(Nc2cccnc2)s1 | n | n
COc1cc(Nc2cc(N3CCc4ccccc4C3)nc(N)n2)cc(OC)c1OC | n | n
Cc1cc(NCc2ccccc2)nc(Nc2cccc(N(C)C)c2)n1 | n | n
COc1ccc(-c2nc(NC3CC3)c3ncn(-c4ccsc4)c3n2)cc1 | n | n
CC(C)NC(=O)c1cccc(NC(=O)Nc2ccc(-c3cn[nH]c3)cc2)c1 | n | n
Cc1cncc2c(S(=O)(=O)N3CCCN(C(=O)CN)C[C@@H]3C)cccc12 | n | n
Cc1ccc(-c2ccc(Nc3ncc4ccc(-c5cnn(C)c5)c(Cl)c4n3)cc2)cn1 | 43.8 | n
COc1cc2nc(Nc3ccnn3C)nc(NC3CC3)c2cc1OC | n | n
c1ccc(Nc2nc(Nc3ccc(N4CCOCC4)cc3)c3[nH]cnc3n2)nc1 | n | n
CC(=O)N1CCN(CCNC(=O)c2cccc(-n3ncc4cc(Nc5cccc(C)c5Cl)ccc43)c2)CC1 | n | n
COc1cccc(CNS(=O)(=O)c2ccc(-c3ncnc4[nH]cc(C)c34)cc2)c1 | 59 | n
COc1ccc(Cl)cc1C(=O)Nc1cc(C)nn1-c1nc2c(c(=O)[nH]1)CCC2 | n | x
Cc1cccc(Nc2ccc3c(cnn3-c3cccc(C(=O)NCCN4CCN(C)CC4)c3)c2)c1Cl | n | n
N#Cc1cc(-c2ccnc(Nc3ccc(N4CCOCC4)cc3)n2)cc(N2CCNCC2)c1 | 78 | n
N#Cc1cc(-c2ccnc(Nc3ccc(-c4nn[nH]n4)cc3)n2)ccc1N1CCC(O)CC1 | 75 | n
COC(=O)c1ccc(/C=C/C(=O)c2ccc3c(c2)OCCO3)cc1 | 43 | x
NC(=O)c1ccccc1Nc1nc(Nc2ccc(N3CCOCC3)c(Cl)c2)ncc1Cl | 80.4 | n
CCCNc1ccnc(Nc2cccc(N(C)C)c2)n1 | n | n
c1ccc(-n2cnc3c(Nc4ccc(N5CCOCC5)cc4)nc(Nc4ccc(-n5ccnc5)cc4)nc32)cc1 | n | n
N#Cc1ccc(Nc2ncc(Cl)c(Nc3ccccc3C(N)=O)n2)cc1 | 46 | n
FC(F)(F)c1cnc(Nc2ccccn2)cc1Nc1ccccn1 | 50 | n
O=C(Cc1cn(-c2ccc(Nc3ccc4ncccc4c3)nn2)c2ccccc12)Nc1ccc(N2CCOCC2)cc1 | n | n
c1ccc(OCCNc2nc(Nc3ccncc3)nc3c2ncn3C2CCCCC2)cc1 | n | n
CNC(=O)c1ccccc1Nc1cc(NC(=O)Cc2ccccc2)ncc1C(F)(F)F | 58 | n
Cn1c(Nc2nc(NCCO)c3ncn(CCN4CCCC4=O)c3n2)nc2ccccc21 | 73 | n
SMILES | ULK1 primary | ASK1 primary
CCN(CC)C(=O)C1CCCN(c2nc(Nc3ccc(N4CCOCC4)cc3)c3ncn(CCN4CCCC4=O)c3n2)C1 (configuration not stated) | n | n
O=C(Nc1ccc(N2CCOCC2)cc1)C1CCN(c2ccc(Nc3ccc4ncccc4c3)nn2)CC1 | 49 | n
COc1ccc(CCNc2nc(Nc3ccccc3)nc3nc[nH]c23)cc1 | n | n
Cc1noc(C)c1-c1nc(NCc2cccc(C(F)(F)F)c2)c2ncn(CCN3CCCC3=O)c2n1 | n | n
c1ccc(OCCNc2ccnc(-c3cccs3)n2)cc1 | n | n
CCCNc1nc(Nc2ccc(-n3ccnc3)cc2)nc2c1ncn2-c1ccccc1 | n | n
CCN(CC)c1nc(NC2CCN(Cc3ccccc3)CC2)nc(N2CCN(Cc3ccc4c(c3)OCO4)CC2)n1 | n | n
CN(C)CCOc1cc(-c2cn[nH]c2)ccc1C(=O)NCc1cccs1 | n | n
Cc1cncc2cccc(S(=O)(=O)N3CCCNC[C@@H]3C)c12 | 81! | n
CNC(=O)c1ccccc1Nc1cc(Nc2ccc(N3CCN(C)CC3)cc2OC)ncc1C(F)(F)F | 91 | n
Cc1ncc(CSSCc2cnc(C)c(O)c2CO)c(CO)c1O | 47 | x
Cn1nccc1Nc1ccc(-n2cc(CC(=O)Nc3ccc4c(c3)OCO4)c3ccccc32)nn1 | n | n
c1cc(-n2cnc3c(Nc4ccc5c(c4)OCO5)nc(NCc4ccc5c(c4)OCO5)nc32)cs1 | n | n
COc1cc(/C=N/Nc2nncn2/N=C/c2ccc(O)c(OC)c2)ccc1O | 51.4 | x
O=C1CCCN1CCCNc1nc(Nc2ccc(-n3ccnc3)cc2)nc2c1ncn2-c1ccccc1 | n | n
Cn1c(=O)[nH]c(N2CCC3(CC2)OCCO3)c(Cc2ccccc2-c2ccccc2)c1=O | n | x
Cc1nc(C)n(-c2ccc(Nc3nccc(-c4cccc(-n5ccnc5)c4)n3)cc2)n1 | n | n
O=C(c1cccc(Nc2nccc(-c3ccc4nc(C5CC5)[nH]c(=O)c4c3)n2)c1)N1CCCC1 | 80 | n
Cc1cnc(Nc2ccncc2)nc1NCCOc1ccccc1 | 50.3 | n
CC(=O)Nc1ccc(Nc2nc(N3CCN(c4ccccn4)CC3)nc3c2ncn3Cc2ccc(C(F)(F)F)cc2)cc1 | n | n
CC(=O)Nc1ccc(NC(=O)c2cccc(-c3ccc(C(N)=O)cc3)c2)cc1 | n | n

Source: PubChem (The Scripps Research Institute Molecular Screening Center)
